High-throughput results as filed in PubChem.
Only some compounds are listed: those with a hit (about 0.45% of all), similar ones and a draw of the others.
GAA inh – alpha-glucosidase (human) inhibition; Potency, µM (highest dose often 76.9 µM), most hits filed as inhibitors; purified human GAA, 4-MU-alpha-glucoside fluorescence; 200,000 compounds, 0.005% hits; P10253
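Compounds are titrated up to 77 uM against 4 nM human enzyme. Substrate 4-methylumbelliferyl-alpha-D-pyranoside (400 uM) reacts 20 min at room temperature in pH 5.0 buffer; liberated 4-methylumbelliferone is read at 440 nm.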
GAA spleen mod – inhibits or activates alpha-glucosidase in human spleen homogenate | 240,000 compounds, 0.006% hits | P10253 | Potency, µM (top dose mostly 79.9 µM), most hits filed as inhibitors | human spleen homogenate, 4-MU-alpha-glucoside fluorescence
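Human spleen homogenate (1 ug) incubated with compounds and 1 mM 4-methylumbelliferyl-alpha-D-glucopyranoside in pH 5.0 citrate/phosphate buffer, 37 C, 40 min. Stopped at pH 10; 4-MU fluorescence (Ex 365/Em 440 nm); AC50 by Hill fit.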
Menin MLL FP TR – displaces Texas Red mutant MLL peptide from human menin | 270,000 compounds, 0.23% hits | O00255 | Potency, µM (series often up to 61.6 µM), most hits filed as inhibitors | Menin + Texas Red MLL mutant peptide, fluorescence polarization; active means well fitted inhibition curve with a large enough effect in the polarisation, with a control signal flat, not every such curve was filed as active; inconclusive means small, poorly fitted or top-dose-only effect, or effect the other way, or a change in a side signal; inactive means no such curve, though single readings can be large or run the other way; the % refers to the polarisation
CXXC DNA block – blocks binding of human MLL CXXC domain to DNA | Q03164 | 290,000 compounds, 0.037% hits | Potency, µM (highest dose often 115 µM), usual class: inhibitors | MLL-CXXC / FITC-HOXA9 DNA fluorescence polarization; active means well fitted inhibition curve with a large enough effect in the polarisation, with a control signal flat, not every such curve was filed as active; inconclusive means small, poorly fitted or top-dose-only effect, or effect the other way, or a change in a side signal; inactive means no such curve, though single readings can be large or run the other way; the % refers to the polarisation
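Purified MLL-CXXC (added from a 7 uM solution) was preincubated 5 min at ambient with pinned compounds in 50 mM Tris-HCl pH 7.5, 50 mM NaCl, 1 mM DTT, 0.05% BSA. Fluorescein-labeled HOX-A9 DNA (50 nM solution) followed, 30 min, then polarization read.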
Menin MLL FP FL – inhibitors of human menin-MLL interaction, wild-type MLL peptide. 290,000 tested, under 10 active. FP activity change, % at 61.4 µM. Fluorescence polarization, fluorescein-MLL peptide displacement from menin; active means well fitted curve in the direction sought with a large enough effect in the polarisation, not every such curve was filed as active; inconclusive means small, poorly fitted or top-dose-only effect, or effect the other way, or a change in a side signal; inactive means no such curve, though single readings can be large or run the other way; the % refers to the polarisation
GAA glycogen mod – GAA glycogen-cleavage inhibition or activation; Potency, µM (series often up to 76.4 µM), usual class: inhibitors; AID 2100; recombinant GAA, glycogen substrate, Amplex Red glucose oxidase fluorescence; 300,000 compounds, 0.38% hits;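 further: the screen sought inhibitors and activators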
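Recombinant human alpha-glucosidase (4 nM final) hydrolysed bovine liver glycogen (30 ug) for 40 min at 37 C in pH 5.0 citrate/phosphate with 0.01% Tween-20. Released glucose detected by glucose oxidase/Amplex Red, Ex 573/Em 610 nm. Compounds up to 77 uM; AC50 from Hill fits.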
Numbers stand for hits; n = inactive; u = inconclusive; x = no result given. Unless noted, the call rests on the fitted dose curve; in most records, active means well fitted curve in the direction sought with a large enough effect; inconclusive means small, poorly fitted or top-dose-only effect, or another doubt; inactive means no such curve, though single readings can be large; an effect the other way counts as inactive or inconclusive.

SMILES	GAA inh	GAA spleen mod	Menin MLL FP TR	CXXC DNA block	Menin MLL FP FL	GAA glycogen mod
Cc1cc(C(C#N)c2cccc(Cl)c2)n2ncnc2n1 (stereo not given)	n	n	n	n	n	u
O=C(CCC(=O)N1CCSc2ccccc21)NCc1ccccc1Cl	x	x	x	x	x	n
COc1cc(C2Nc3ccc4ncccc4c3C3=C2C(=O)CCC3)cc(OC)c1O (stereo not given)	n	n	n	n	n	45µM
COc1ccc(-c2nc3n(n2)C(c2ccccc2F)C(C(=O)Nc2cccnc2)=C(C)N3)cc1OC (stereo not given)	x	x	x	x	x	n
COc1ccc(OCCn2cc(/C(N)=N/O)c3ccccc32)cc1	u	n	n	n	n	12.5µM
CS(=O)(=O)c1ccc2c(c1)sc1nc(=O)c(/C=C3/C=CC(=O)C(O)=C3)c(N)n12	u	n	x	u	u	8.91µM
COc1ccc(-c2nn(CC(=O)Nc3ccc(Cl)c(Cl)c3)c(=O)c3ccccc23)cc1	n	n	10µM	n	n	n
Nc1ccc2nc(N3CCOCC3)sc2c1	n	n	n	n	n	6.3µM
c1cc(CNc2ccc3c(c2)OCO3)ccn1	n	n	n	n	n	31.6µM
O=C(Cn1c(=O)oc2cc(S(=O)(=O)N3CCCCCC3)ccc21)NC1CCCCCCC1	n	n	n	n	n	n
N#CC1(C#N)COC23CCCCC2C1(C#N)C(=N)O3 (stereo not given)	n	n	28µM	n	u	n
CC1(C)Cc2c(sc3ncn4c(=S)[nH]nc4c23)CO1	n	n	n	n	n	28.2µM
COc1cc(/C=N/N2C(=O)CSC2=S)ccc1O	n	n	u	n	u	32µM
Cn1c(-c2ccc(F)cc2)cnc1NCc1ccc(C#N)cc1	n	n	n	n	n	u
COc1ccc(CNc2ncc(-c3ccccc3)n2C)cc1	x	x	n	n	n	u
CN1c2ccccc2C(C)(C)[C@]12C=Cc1cc(O)ccc1O2	n	n	x	n	n	7.88µM
Cc1nn(C)cc1C(=O)NNC(=S)Nc1ccccc1	n	n	n	n	n	u
Cc1ccc(OCCn2cc(/C(N)=N/O)c3ccccc32)cc1C	n	n	n	n	n	39.8µM
Cc1cc(=O)oc2c(N)c(O)ccc12	n	n	n	n	n	10µM
CCOC(=O)c1[nH]c2ccc(OC)cc2c1NS(=O)(=O)c1ccc(Cl)s1	n	n	n	n	n	n
O=C(O)c1ccc(CN2C(=O)CSC2=S)cc1	n	n	u	n	u	18µM
COc1cc(OC)c(C2Nc3cccc4cccc(c34)N2)c(OC)c1	x	x	u	n	n	u
COc1ccc(C2CC(c3ccccc3O)=NN2C(=O)c2ccccc2)cc1OC (stereo not given)	x	x	n	u	n	n
Cc1ccc(Nc2ccc(N)cc2S(=O)(=O)O)cc1	n	n	n	n	u	u
CC(C)=C1C(=O)NN(c2ccc(F)c(Cl)c2)C1=O	n	n	u	n	n	24.9µM
SMILES	GAA inh	GAA spleen mod	Menin MLL FP TR	CXXC DNA block	Menin MLL FP FL	GAA glycogen mod
O=C(Cn1c(=O)oc2cc(S(=O)(=O)N3CCCC3)ccc21)NC1CCCc2ccccc21 (stereo not given)	n	n	32µM	n	n	n
Cc1ccc(-c2cnc(NCc3c(F)cccc3Cl)n2C)cc1	x	x	x	x	x	22µM
Cc1nc(C#N)c(N/N=C/c2cccc(Cl)c2)o1	n	n	n	n	n	31.6µM
Cc1ccc(S(=O)(=O)Oc2ccc(N=Nc3ccc(-c4ccc(N=Nc5c(O)ccc6cc(S(=O)(=O)O)cc(S(=O)(=O)O)c56)c(C)c4)cc3C)cc2)cc1	x	n	x	x	x	x
COc1ccc2[nH]c(C(=O)O)c(NS(=O)(=O)c3ccc(Cl)s3)c2c1	n	n	u	n	n	9.92µM
CCNc1ncc2nc(-c3ccc(F)cc3)c(=O)n(CCc3ccccc3)c2n1	x	n	u	x	u	x
COc1ccc(/C=N/Nc2cc(C)nc3ccc(OC)cc23)c(OC)c1	x	x	13µM	u	n	n
CCn1c(SCC(=O)N2CCC(C)CC2)nc2c(c1=O)SCC2	x	x	u	n	n	x
COc1ccc2c(Cl)c(C(=O)NN)sc2c1	n	n	n	n	n	15.7µM
CCOC(=O)c1c(/N=C/c2ccccc2O)sc2c1CCC2	n	n	n	n	n	18µM
CCOC(=O)C(=Cc1ccc(Br)cc1)C(=O)OCC	n	n	28.2µM	n	n	n
